The structures appear in SMILES notation. Values joined by “and” are separate entries in the source; they are usually repeats but may differ in a detail not shown here. Equal entries are not always repeated. In all, about 410,000 compounds went through this assay and about 3,100 (0.76%) were called active. A call without a number means that no potency is given here. The call rests on the fitted dose curve; in most records, active means well fitted cell-killing curve with a large enough effect; inactive means no such curve, though single readings can be large or run the other way. The full list was thinned out, with actives kept by preference. Some structures have more than one record in an assay (separate samples or runs), and their calls can disagree.
Potency means the concentration at half of the fitted maximal effect.

The assay in a line: qHTS for Inhibitors of TGF-b: Cytotox Counterscreen. The following applies: HepG2 CAGA-GFP viability, ATP luminescence, 18 h; series mostly up to 46.1 µM. The source says:
TGF-b is a main component in the TGF-b signaling pathway which plays diverse roles in cellular and development pathways. TGF-b is mediated by transcription factors called "Smads". Although the Smad-dependent pathway is the primary canonical TGF-b signaling mode, TGF-b1 can also activate alternative signaling pathways, including those involving MAPK (ERK, JNK and p38). This interaction may mediate or enhance Smad-dependent responses, or can exert Smad-independent effects. The complexity of this signaling cascade allows the TGF-b superfamily to perform unique, overlapping or redundant functions. We believe that targeting the TGF-beta pathway at the Smad-transcription factor level may eliminate the consequences of disrupting the entire pathway and offer specificity without affecting other signaling pathways. Smad3 is the primary transducer of TGF-b's signals and Smad3 regulates many functions attributed to TGF-b signaling. We hypothesize that Smad3 inhibitors will selectively eliminate Smad3-specific TGF-beta signals without undesired off-target effects. We aim to identify Smad3-small molecule antagonists using a quantitative high throughput screening (qHTS) approach.
A high-throughput assay was developed to screen the NIH Molecular Libraries Small Molecule Repository (MLSMR). This is a cell based assay, where TGF-b is tagged with GFP. This is a counterscreen that evaluates the cytotoxicity of the compounds that were screened in the primary cell-based screen (AID 588855).
MH087449NIH Chemical Genomics Center [NCGC]
NIH Molecular Libraries Probe Centers Network [MLPCN]
Assay Submitter (PI): Sushil Rane, National Institute of […]
Suspensions of trypsinized HEPG2 CAGA-GFP cells were dispensed into white, tissue culture-treated, solid 1536-well plates at 5uL/well (1000 cells/well final concentration) in DMEM medium supplemented with 1% FBS. Plates were incubated at 37 degrees C for 2 hours, after which 23 nL of compounds or DMSO were delivered to each well using a pin tool. One uL of recombinant TGF-beta in DMEM (1% FBS) was then dispensed (500 pg/mL final concentration), and plates were incubated at 37 degrees C for 18 hours. Two uL of CellTiter Glo (Promega), a luminescence-based viability reagent, was dispensed, followed by a 10 minute room temperature incubation. The plates were then measured on a PerkinElmer ViewLux plate reader for luminescence (clear filter) using a 5 second exposure. The %Activity was determined from the corrected luminescence values. Wells containing media only (no cells) were used to normalize %Activity of identified toxic compounds; media-only wells corresponded to 100%Activity (complete cell-killing), while DMSO-dosed cell controls were used to normalize 0%Activity (no toxicity).
Concentration-response curves were fitted to the signals arising from the resulting luminescence. The concentration-effect curves were then classified based on curve quality (r2), response magnitude and degree of measured activity, and compounds were subsequently categorized based on their curve class.
(qHTS replaces the single test concentration by a dilution series.)
With `O=C(NCCCN1CCN(c2ccc(F)cc2)CC1)Nc1ccc([N+](=O)[O-])cc1`, the Potency entry is “inactive”. With `Cc1cc(C)c2sc(NC(=O)c3ccc(S(=O)(=O)N4CCCC4)cc3)nc2c1` the entry was “inactive”; with `CCC(C)c1ccc2oc(-c3ccc(NC(=O)c4cc5ccccc5o4)cc3)nc2c1` (configuration not stated), “inactive”; with `NC(Cc1ccc(F)cc1)c1csc(Nc2nncc3ccccc23)n1` (configuration not stated), 15.8 µM (active). With `Cc1ccc(SCC(CC(C)C)N2CCN(CCc3ccccc3)CCC2=O)cc1` (configuration not stated), the Potency result was “inactive”. `CN(Cc1ccccc1)c1ncnc2onc(-c3ccc(F)cc3)c12`: the Potency entry was “inactive”. On to `Cc1[nH]n(-c2ccc([N+](=O)[O-])cc2)c(=O)c1C=NCCN1CCN(C(=O)c2ccccc2F)CC1`, for which the Potency was 2 µM (active). With `CCCCCCC1(C)NC(c2ccc3c(c2)OCO3)=CC(c2ccccc2O)N1` (configuration not stated), the Potency result is “inactive”. With `CCOC(=O)c1c(NC(=O)/C(C#N)=C/c2ccccc2)sc2c1CCC2`, the Potency entry was “inactive”. In the case of `CCc1ccc(CNC(=O)C2CCN(c3nnc(C)c4c(C)n(-c5ccc(C)cc5)nc34)CC2)cc1` it was “inactive”. In the case of `O=C(Cn1ncn2nc(-c3cccs3)cc2c1=O)NCc1cccc(Br)c1` it was “inactive”.

Take `CCOC(=O)c1ccc(NC(=O)CC2C(=O)N(c3ccccc3)C(=O)N2Cc2cccs2)cc1` (configuration not stated): the Potency result was “inactive”.

In the case of `O=C(O)c1ccc(Nc2nc(-c3ccccc3)c3cc(Br)ccc3n2)cc1`, the Potency result was “inactive”. In the case of `CCCCC(=O)OC1=CN(Cc2ccccc2)S(=O)(=O)c2ccccc21` it was “inactive”; in that of `COc1ccc(NC(=O)CSc2nccn2C2CCCC2)cc1OC`, “inactive”. With `CCOc1ccc(C(=O)Nc2ccc3nc4c(c(Nc5ccccc5OC)c3c2)CCCC4)cc1` the entry was “inactive”; with `CCCNC(=O)C(CC)n1nc(CC)n2c(cc3oc(C)cc32)c1=O` (configuration not stated), “inactive”. With `Cc1ccc(C(NC(=O)C2CCN(CCOc3ccc(Cl)cc3Cl)CC2)c2ccccn2)cc1` (configuration not stated) the figure was 20 µM (active); with `NNC(=O)c1cnn(-c2ccccc2)c1C(F)(F)F`, “inactive”; with `CN(CCC#N)c1ccc(C=O)cc1`, “inactive”. As to `NC(=O)Nc1ccc(/C=C/c2ccnc3ccccc23)cc1`, the Potency result is “inactive”. For `CC(NC(=O)CCc1cn(Cc2ccccc2Cl)c2ccccc12)c1ccccc1` (configuration not stated), the Potency entry was “inactive”. With `Cc1ccc(N2CC(NC(=O)Cc3cccs3)CC2=O)cc1` (configuration not stated), the Potency result is “inactive”. In the case of `Cc1ccc(S(=O)(=O)N2CCN(c3nc(-n4cnc5ccccc54)nc4ccccc34)CC2)cc1` it was “inactive”; in that of `CCOC(=O)/C(=C\c1ccc([N+](=O)[O-])cc1)C(=O)c1cc(C(C)=O)c(Nc2ccccc2)s1`, 5.01 µM (active); in that of `CC(C)(CNC(=O)Cc1ccc(Cl)cc1Cl)N1CCOCC1`, “inactive”.

Take `COc1ccc(-c2ccc(OC)c(C3C4C=CCC(C)C4C(=O)N3Cc3ccccc3)c2)cc1C` (configuration not stated): the Potency result is “inactive”. In the case of `CC1CCN(S(=O)(=O)c2ccc3c(ccn3CCC(=O)NCc3ccc(N(C)C)cc3)c2)CC1`, the Potency result was “inactive”. In the case of `Cc1ccc(C)c2sc(NC(=O)c3ccc(S(=O)(=O)N4CCCC4)cc3)nc12` it was “inactive”; in that of `CCCN(CCC)CCNC(=O)Cn1cnc2sc(C)c(S(=O)(=O)N3CCC(C)CC3)c2c1=O`, “inactive”; in that of `CN(C)c1ccc(/C=C/C=C/c2ccnc3ccccc23)cc1`, “inactive”. Consider `Cn1c(=O)c(=O)n(C)c2cc(NC(=O)c3ccccc3Br)ccc21`, for which the Potency entry was “inactive”. As for `O=C(NC1CC(=O)N(c2ccc(F)cc2)C1)c1ccc(S(=O)(=O)N2CCCC2)cc1` (configuration not stated), the Potency result is “inactive”. In the case of `CCOCCn1ccc2c(OCC(=O)NCc3ccc(C)cc3)cccc2c1=O` it was “inactive”; in that of `C=C1CCN(C(CC(C)C)C(=O)NCc2cc(OC)c(OC)c(OC)c2)S(=O)(=O)c2ccccc21` (configuration not stated), “inactive”. With `Cc1cccc(Cn2c(SCc3ccc(C(=O)N4CCC(C)CC4)cc3)nc3ccncc32)c1` the figure was 12.6 µM (active); with `CCCCN1C(N)=NC[C@@H]1CC1CCCCC1`, “inactive”; with `CCN1CCN(c2cc(C)c3cc(NC(=O)c4cc(Cl)ccc4OC)ccc3n2)CC1`, 11.2 µM (active). In the case of `COc1ccc(CNC(=O)c2cc3c(-c4ccccc4F)nn(C)c3s2)c(OC)c1` it was “inactive”; in that of `Cc1ccc(S(=O)(=O)/N=C2\C=C(NS(=O)(=O)c3ccc(C)cc3)C(=O)c3ccccc32)cc1`, “inactive”. Turning to `OC(CBr)CN1CCCCC1` (configuration not stated), the Potency entry was “inactive”.

Take `CCOC(=O)C[C@H]1c2ccc(C(F)(F)F)cc2S(=O)(=O)N1c1ccccc1`: the Potency entry is “inactive and 7.08 µM (active)”. On to `SCc1nc2ccc(Cl)cc2[nH]1`, for which the Potency entry was “inactive”.

In the case of `COc1ccc(Cn2c(C(=O)O)c(CNCCc3cccs3)c3ccc(OC)cc32)cc1`, the Potency entry is “inactive”. With `COc1ccc(C)cc1NC(=O)CCS(=O)(=O)c1cccc2nonc12`, the Potency result was “inactive”. With `CN(C)S(=O)(=O)c1ccc(C(=O)N(Cc2cccnc2)c2nc3c(F)cc(F)cc3s2)cc1` the entry was “inactive”; with `Cc1ccc(N(Cc2cc(=O)[nH]c3ccccc23)C(=O)CCl)cc1`, 17.8 µM (active).

(Values after PubChem BioAssay AID588856 (National Center for Advancing Translational Sciences (NCATS), 2011).)
